Records with an inconclusive call do not appear. The source made the active and inactive calls. The call rests on the fitted dose curve; in most records, active means well fitted cell-killing curve with a large enough effect in the repeat runs; inconclusive means weak or mixed curves; inactive means flat fitted curve, though single readings scatter.
Assay: qHTS assay to identify small molecule antagonists of the estrogen related receptor (ERR) signaling pathway - cell viability counter screen (AID 1224818)
Conditions: ERR reporter cell line viability counter screen; series mostly up to 46.1 µM; viability change, negative = cytotoxic: at the top concentration
Source text: National Center for Advancing Translational Sciences [NCATS]
NIH Chemical Genomics Center [NCGC]
U.S. Environmental Protection Agency [EPA]
National Institutes of Environmental Health Sciences [NIEHS]
National Toxicology Program [NTP]
U.S. Food and Drug Administration [FDA]
Estrogen related receptors (ERRs), the first orphan nuclear receptors discovered, play an important role in the control of cellular energy metabolism. ERRs are required for high-energy production in response to the environmental challenges. ERR-alpha was also identified as an adverse marker for breast cancer progression; ERR-alpha-positive tumors have a poor prognosis. To screen and to identify environmental compounds that perturb the ERR signaling pathways could provide valuable information for potential therapeutic or preventive measures in the treatment of metabolic disease. To differentiate true ERR antagonists or agonist from cytotoxic substances, the assay is multiplexed with cell viability assay.
Tox21 Assay Protocol Summary:
The ERR cells were dispensed at 2,000 cells/5 ul/well in 1536-well white plates using a Multidrop dispenser. After the assay plates were incubated at a 37 C/5% CO2 incubator for 6 hours, 23 nL of compounds dissolved in DMSO, positive and negative controls or DMSO only was transferred to the assay plate by a pin tool. The plates were incubated at 37 C for 17.5 hours. 1 ul/well of CellTiter-Fluor reagent was added into the assay plates using a Flying Reagent Dispenser. After 30 min incubation at 37 C/5% CO2, the fluorescence intensity in the plates was measured using a ViewLux plate reader.
On the % scale 0 is the no-effect control and ±100 the full control effect; potency means the concentration at half of the fitted maximal effect.

Row | SMILES | viability change, negative = cytotoxic | Potency
1 | O=[N+]([O-])c1cccc2c(Br)[nH]nc12 | 5.1% (inactive) | –
2 | CCN(CC)CCn1c(=O)c(Cc2ccc(OC)cc2)nc2ccccc21 | -9.54% (inactive) | –
3 | Cc1ccc(O)c(N=Nc2ccccc2)n1 | -17.8% (inactive) | –
4 | CCCC(CCC)C(=O)OC1CC2CCC(C1)[N+]2(C)C (stereo not given) | 14.2% (inactive) | –
5 | Nc1nc(OCC2CCCCC2)c2[nH]cnc2n1 | -9.42% (inactive) | –
6 | COc1cc(/C=C(\C#N)C(=O)c2ccc(O)c(O)c2)cc(I)c1O | -2.25% (inactive) | –
7 | CNCCC(Oc1ccccc1C)c1ccccc1 (stereo not given) | 11.5% (inactive) | –
8 | CC(C)(NS(=O)(=O)c1ccc(Oc2ccc(F)cc2)cc1)C(=O)NO | -13% (inactive) | –
9 | COC(=O)C(C)(N)Cc1ccc(O)cc1 (stereo not given) | 8.09% (inactive) | –
10 | O=c1cc(N2CCOCC2)oc2c(-c3ccccc3)cccc12 | -20% (inactive) | –
11 | Cn1ccnc1 | 0.0832% (inactive) | –
12 | Cc1ccccc1/C=C/C1=NCCN1 | -14.6% (inactive) | –
13 | O=C(c1ccc2c(c1)OCCO2)N1CCCCC1 | 10.8% (inactive) | –
14 | S=C(S)N1CCCC1 | 2.1% (inactive) | –
15 | NS(=O)(=O)c1cccc2c1c([N+](=O)[O-])cc1nc(O)c(O)nc12 | -5.39% (inactive) | –
16 | CC1=C(C(=O)O)N2C(=O)[C@@H](NC(=O)C(N)C3=CCC=CC3)[C@H]2SC1 (stereo not given in full) | 8.08% (inactive) | –
17 | CSC(N)=NCCC[C@H](N)C(=O)O | 3.86% (inactive) | –
18 | COc1ccccc1N1CCN(CCN(C(=O)c2ccc(F)cc2)c2ccccn2)CC1 | -1.46% (inactive) | –
19 | Cc1cccc(C)c1OCC(N)C(C)C (stereo not given) | 6% (inactive) | –
20 | C=C/C(C)=C/[C@@]1(C)SC(=O)C(C)=C1O | -5.74% (inactive) | –

Row | SMILES | viability change, negative = cytotoxic | Potency
21 | OCC1O[C@H](O)C(Cl)C(O)C1O (stereo not given in full) | 11.1% (inactive) | –
22 | COc1cccc(-c2cc(=O)c3ccccc3o2)c1N | -13% (inactive) | –
23 | Nc1nc2ccc(Cl)cc2c2nc(-c3ccco3)nn12 | -10.8% (inactive) | –
24 | CC(C)(C)c1ccc(/C=C/C(=O)Nc2ccc3c(c2)OCCO3)cc1 | -14.6% (inactive) | –
25 | CC(=O)SC1CC2=CC(=O)CC[C@]2(C)C2CC[C@@]3(C)C(CC[C@@]34CCC(=O)O4)C12 (stereo not given in full) | -5.05% (inactive) | –
26 | CC(=O)O[C@H]1CC2(C)[C@@H](C[C@@H](O)[C@H]3[C@@]4(C)CC[C@@H](O)[C@@H](C)[C@@H]4CC[C@@]32C)C1=C(CCC=C(C)C)C(=O)O (stereo not given in full) | 9.81% (inactive) | –
27 | N=C(N)c1ccc(N)cc1 | 6.97% (inactive) | –
28 | COc1ccccc1N1CCN(CCCNc2c(C)c(=O)n(C)c(=O)n2C)CC1 | -9.13% (inactive) | –
29 | N#CC(=C(\N)Sc1ccccc1N)/C(C#N)=C(/N)Sc1ccccc1N | -13.7% (inactive) | –
30 | Cc1cccc(/C=C/c2ccccc2)n1 | 5.83% (inactive) | –
31 | O=c1[nH]c2cc(C(F)(F)F)ccc2n1-c1cc(C(F)(F)F)ccc1O | -18.1% (inactive) | –
32 | CC(=O)N[C@@H](Cc1c[nH]c2ccccc12)C(=O)OCc1cc(C(F)(F)F)cc(C(F)(F)F)c1 | 12.9% (inactive) | –
33 | CC1CC2C3CCC4=CC(=O)C=C[C@]4(C)[C@@]3(F)[C@@H](O)C[C@]2(C)[C@@]1(O)C(=O)CO (stereo not given in full) | 2.87% (inactive) | –
34 | O=c1ccn([C@@H]2O[C@H](COP(=O)(O)OP(=O)(O)O)[C@@H](O)[C@H]2O)c(=O)[nH]1 | 5.48% (inactive) | –
35 | CCCCCCC/C=C\CCCCCCCCC(=O)O | 7.25% (inactive) | –
36 | CC1(C)CCC2=C(O1)c1ccccc1C(=O)C2=O | – | 16.8 µM (active)
37 | C/C(=C\c1ccc(C(=O)O)cc1)c1ccc2c(c1)C(C)(C)CCC2(C)C | -18.1% (inactive) | –
38 | N#C/C(=C\c1ccc(O)c(O)c1)C(=O)NCCc1ccccc1 | -17.8% (inactive) | –
39 | CCCCCCCC/C=C\CCCCCCCC(=O)NCCO | -1.76% (inactive) | –
40 | NCC1OC(OC2C(O)[C@@H](OC3C(O)C(N)CC(N)C3OC3OC(CO)C(O)C(O)C3N)O[C@@H]2CO)C(N)C(O)C1O (stereo not given in full) | 10.9% (inactive) | –

Source: PubChem BioAssay (Tox21)
